Pf growth 48h = P. falciparum growth inhibition at 48 hours (one generation); Potency, µM (highest dose often 28.7 µM), inactives show top-dose activity change, negative = inhibition, actives largely listed as inhibitors; P. falciparum luciferase growth in erythrocytes, 48 h; 310,000 compounds, 5.9% hits
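Growth was read as firefly luciferase luminescence after a 48 h, 37 C, 5% CO2 exposure of compounds to reporter-bearing P. falciparum cultures (0.1% parasitemia, 2% hematocrit final) in Albumax-supplemented RPMI 1640.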
AMA1-RON2 inh = AMA1-RON2 (P. falciparum) interaction inhibition; AlphaScreen AMA1-biotinylated RON2 peptide binding; Potency, µM (titrated, usually from 58.2 µM), for the others: at the highest dose activity change, negative = inhibition, most hits filed as inhibitors; 360,000 compounds, 0.2% hits;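 further: 0% = vehicle wells and -100% = peptide control; nearly all actives have a fitted effect of over 45% in size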
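AMA1 (3D7) with his tag at 25 nM final met compounds first, then biotinylated RON2 peptide at 25 nM; detection used donor plus acceptor beads, 10 µg/mL apiece, read by AlphaScreen after 30 min at room temperature.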
HCV inhibitor = HCV inhibition; Huh7.5.1 HCVcc-Cre infection, luciferase reporter, 44 h; Potency, µM (doses to about 41.8 µM), for the others: top-dose activity change, negative = inhibition, actives largely listed as inhibitors; 340,000 compounds, 3.4% hits; AID 651820
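Compounds are dispensed onto cells plated 4 h earlier at 1,000 per well, with HCVcc-Cre virus (about 0.5 moi) added next. Following 44 h of culture, luminescent signal is measured for 15 sec after 15 min with substrate at room temperature.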
Pf growth 96h = inhibits malaria parasite growth, 96 h | AID 504834 | 320,000 compounds, 6.9% hits | Potency, µM (titrated, usually from 28.7 µM), without a hit: at the highest dose activity change, negative = inhibition, hits mostly inhibitors | P. falciparum luciferase reporter growth, 96 h
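Two parasite generations (96 h, 37 C, 5% CO2) of compound exposure in infected erythrocytes (0.05% parasitemia, 2% hematocrit). Luciferase-reporter P. falciparum; decreased luminescence indicates inhibited growth, aimed at apicoplast-acting delayed death.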
Numbers without * were called inactive; i = inactive; ? = inconclusive; nt = no result shown; [ ] = remark or other dose. Shown are actives, neighbours in structure and some others; about 11% of the full set was active somewhere. The call rests on the fitted dose curve; in most records, active means well fitted curve in the direction sought with a large enough effect; inconclusive means small, poorly fitted or top-dose-only effect, or another doubt; inactive means no such curve, though single readings can be large; an effect the other way counts as inactive or inconclusive. Unless noted, on the % scale 0 is the no-effect control and ±100 the full control effect; potency means the concentration at half of the fitted maximal effect.

SMILES	Pf growth 48h	AMA1-RON2 inh	HCV inhibitor	Pf growth 96h
C#C[C@]1(O)CCC2C3CCC4=Cc5oncc5CC4(C)C3CCC21C (stereo partly specified)	nt	-6%	-20%	nt
OC[C@@H]1CN(Cc2ccc(F)cc2)C[C@H](n2cnc3c(N4CCCC4)ncnc32)O1	nt	-18%	nt	nt
CCS(=O)(=O)N1CCCC(C(=O)NCCCN2CCCC2=O)C1 (stereo unspecified)	7%	5%	8%	10µM*
COC(=O)C(NC(=O)c1ccc(F)cc1)(Nc1ncc(S(=O)(=O)c2ccc([N+](=O)[O-])cc2)s1)C(F)(F)F (stereo unspecified)	?	-3%	?	13µM*
OCCC1CN(Cc2ccc3cc(Cl)ccc3n2)CCN1Cc1ccsc1 (stereo unspecified)	?	-6%	?	5.2µM*
O=C(CCl)Nc1cccc2ncccc12	2.3µM*	32%	13µM*	1%
c1cnc2nc(CSc3ncn[nH]3)cn2c1	-1%	5%	-6%	-3%
O=C(Nc1ccccc1N1CCCCC1)c1ncoc1-c1ccc(F)cc1	3.3µM*	3%	?	nt
CCCOc1ccc(C(=O)O/N=C(\CC)c2ccc(C)cc2)cc1	5%	2%	1%	36%
COc1ccc(-n2c(SCC(=O)N(C)c3ccccc3)nc3c([nH]c4ccccc43)c2=O)cc1OC	8.3µM*	-18%	-3%	4.7µM*
O=C(NCC(c1cccs1)N1CCOCC1)C1CCN(S(=O)(=O)c2c(Cl)cccc2Cl)CC1 (stereo unspecified)	13µM*	1%	?	?
Cc1c2c(nc3ccccc13)CCC(C(C)(C)C)C2 (stereo unspecified)	-17%	0%	?	37%[5.75 µM]
CCN(CC)CCNCc1ccc(-c2ccc(Cl)cc2)o1	?	-8%	?	12µM*
COc1ccc(S(=O)(=O)N(C)C)cc1NC(=O)CCCSc1ccccc1	?	-7%	1%	?
COc1cc(C(=O)Nc2nc(OC)c(-c3ccccc3)c(OC)n2)cc(OC)c1OC	?	39%	?	nt
CC1=C(C(=O)OCc2ccc(C)cc2)C(c2ccc(O)c([N+](=O)[O-])c2)NC(=O)N1 (stereo unspecified)	12µM*	-26%	1%	-4%
COc1ccc(NC(=O)c2cc(-c3sc(NC(=O)c4ccccc4)nc3C)n(-c3ccc(Br)cc3)n2)cc1	nt	-1%	nt	nt
COc1ccc(-n2nc3c(N4CCC(C(=O)NC5CCCCC5)CC4)nnc(C)c3c2C)cc1	?	-2%	?	12%
COc1ccc(/C=N\NC(=O)c2ccccc2Br)cc1COc1ccccc1	9%	0%	14µM*	-20%
COc1ccc(C(C(=O)NC2CCCCC2)N(C(=O)CCl)c2cccc(Cl)c2)cc1 (stereo unspecified)	?	-9%	1.6µM*	?
COc1ccc(-n2nc(C(=O)NCc3ccco3)c3c4ccccc4n(C)c3c2=O)cc1	29%	1%	2%	31%
CCOC(=O)c1ccc(NC(=O)c2nc[nH]c2C(=O)N[C@H](C)CO)cc1	nt	109%	nt	nt
c1ccc(C[n+]2cccc(-c3ccccc3)c2)cc1	2.1µM*	8%	-16%	0.66µM*
CCOc1cccc(-c2c(C(=O)N/N=C/c3ccc(C)o3)nnn2-c2nonc2N)c1	-18%	79%	-8%	?
Fc1ccc(Nc2c3c(nc4ccccc24)CCC3)cc1	?	-8%	14µM*	-3%
SMILES	Pf growth 48h	AMA1-RON2 inh	HCV inhibitor	Pf growth 96h
O=C(CCSc1nnc(-c2ccncc2)o1)Nc1ccccc1Cl	7%	-6%	12%	nt
COc1ccc(OC)c(C(c2nnnn2Cc2ccccc2)N2CCN(C3CCCCC3)CC2)c1 (stereo unspecified)	10µM*	-3%	-16%	-16%
O=C(NCc1ccccc1Cl)C1=CC=CN2CCS(=O)(=O)N=C12	-9%	-1%	7%	-17%
CCOc1ccc(S(=O)(=O)NCc2ccc(OC)cc2)c2cccnc12	9%	-10%	-3%	-6%
COC(=O)CC1C(=O)NCCN1C(=O)CSc1nnc(Nc2ccc(C)cc2)s1 (stereo unspecified)	nt	-5%	-15%	7.4µM*
COc1ccccc1N1CCN(C(=O)C2CCCN(c3ncnc4c3nc3n4CCCCC3)C2)CC1 (stereo unspecified)	9.3µM*	5%	?	-20%
Cc1nc(CNC(=O)CC2C(=O)NCCN2Cc2cccc(Oc3ccccc3)c2)cs1 (stereo unspecified)	0%	17%	1%	?
COC(=O)Cn1c2ccccc2c2nc(=O)cc(C)n21	19%	-2%	9%	?
CNC(=O)C(N)CSC(C)C1=C(C)c2cc3[n-]c(cc4nc(cc5[n-]c(cc1n2)c(C)c5CCC(=O)O)C(CCC(=O)O)=C4C)c(C)c3C(C)SCC(N)C(=O)NC.[Fe+2] (stereo unspecified)	-41%	nt	nt	?
COc1cccc(N(C(=O)c2cnccn2)C(C(=O)NC2CCCCC2)c2ccc(Cl)cc2)c1 (stereo unspecified)	?	40%	6%	?
